Screening data from PubChem.
Shown are actives, neighbours in structure and some others; about 19% of the full set was active somewhere.
DT40 TDP1 no CPT = qHTS for Inhibitors of human tyrosyl-DNA phosphodiesterase 1 (TDP1): qHTS in cells in absence of CPT; DT40 Tdp1-/- hTDP1 cells, no CPT, ATP luminescence, 48 h; Potency, µM (series often up to 46.2 µM), for the others: top-dose activity change, negative = growth inhibition, most hits filed as inhibitors; 420,000 compounds, 15% hits; AID 686978, 2013; further: potency means the concentration at half of the fitted maximal effect; nearly all actives have a fitted effect of over 55% in size
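Chicken DT40 Tdp1-/- cells stably complemented with human TDP1 were seeded at 400 cells/well with DMSO in place of 20 nM camptothecin. After compound pinning, cells grew at least 48 hr at 37 °C; viability read by CellTiter-Glo luminescence.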
HT1080NT lethal = kills 2HG-producing HT-1080-NT fibrosarcoma cells; HT-1080-NT fibrosarcoma viability, CellTiter-Glo ATP luminescence, 48 h; Potency, µM (titrated, usually from 46.1 µM), for inactives: at the highest dose activity, negative = less viability, most hits filed as cytotoxic; 360,000 compounds, 1.6% hits;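 further: NT is the 2HG producing partner of a matched IDH1 knockdown line; potency means the concentration at half of the fitted maximal effect; 0% = DMSO-treated cells and -100% = media-only wells without cells; nearly all actives have a fitted effect of over 55% in size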
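A 48-hour cytotoxicity screen used HT-1080-NT cells plated 2 hours before compound delivery. ATP-based CellTiter-Glo luminescence measured viability, normalized to DMSO and no-cell controls.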
HT1080 IDH1KD tx = toxicity to HT-1080 IDH1 knockdown cells (counter line); HT-1080 IDH1 knockdown viability, ATP luminescence, 48 h; Potency, µM (series often up to 46.1 µM), without a hit: top-dose activity, negative = toxicity, usual class: cytotoxic; 360,000 compounds, 2% hits; AID 686971;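 further: potency means the concentration at half of the fitted maximal effect; 0% = DMSO wells and -100% = cell-free medium wells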
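Using the IDH1-knockdown HT-1080 line run in the same batch and compound series as the NT line, viability after 48 h at 37 °C was determined by CellTiter-Glo luminescence and expressed as % activity.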
IL1B secr inh = blocks inflammasome-driven IL-1 beta release; THP-1 LPS/ATP IL-1B secretion, AlphaLISA, 16 h; active compounds read low; activity change, % at 57.5 µM; 360,000 compounds, 4.7% hits; in the data active means activity change below about -50%; inconclusive means mostly about -30% to -49%
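THP-1 cells pretreated 1 hr with compounds (up to 57.5 uM final), then stimulated with LPS (250 ng/mL final) plus ATP (1.25 mM final); secreted IL-1B measured by AlphaLISA after 16 hr, decreased signal indicating inhibition.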
TDP1 cell CPT = DT40-hTDP1 cell growth loss with CPT. chicken DT40 Tdp1-/-;hTDP1 cells + 20 nM CPT, ATP luminescence, 48 h. Potency, µM (doses to about 46.2 µM), for the others: at the top dose activity change, negative = growth inhibition, usual class: inhibitors. 420,000 compounds, 12% hits. AID 686979; further: potency means the concentration at half of the fitted maximal effect; nearly all actives have a fitted effect of over 55% in size
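Cell growth measured by CellTiter-Glo luminescence after a minimum 48 h, 37 C compound exposure with 20 nM CPT in Tdp1-knockout DT40 cells stably expressing hTDP1, seeded 400/well; qHTS titration format.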
uPA surface inh = inhibitors of cell surface uPA generation; Potency, µM (series often up to 38.3 µM), for the others: at the highest dose activity change, negative = inhibition, most hits filed as inhibitors; AID 540303; 330,000 compounds, 0.31% hits; cell surface uPA generation assay, qHTS; active means well fitted inhibition curve with a large enough effect; inconclusive means small, poorly fitted or top-dose-only effect; inactive means no such curve, though single readings can be large or run the other way; tested in mouse RAW 264.7 cells; further: potency means the concentration at half of the fitted maximal effect; nearly all actives have a fitted effect of over 55% in size
* hit, by the source's call; [ ] = another dose, or the depositor's remark. Unless noted, the call rests on the fitted dose curve; in most records, active means well fitted curve in the direction sought with a large enough effect; inconclusive means small, poorly fitted or top-dose-only effect, or another doubt; inactive means no such curve, though single readings can be large; an effect the other way counts as inactive or inconclusive. Unless noted, on the % scale 0 is the no-effect control and ±100 the full control effect.

How did CC(C)(C)OC(=O)N1CCC(c2c(C(=O)N3CCN(c4ccccc4F)CC3)cnn2-c2ccccc2Cl)CC1 do in these assays?
DT40 TDP1 no CPT: 16µM*; TDP1 cell CPT: 18µM*

Results for O=C(Nc1cccc(C(=O)N2CCN(c3ccc(Cl)cc3)CC2)c1)c1nsc2ccccc12 ?
DT40 TDP1 no CPT: 10µM*; TDP1 cell CPT: 15µM*

Results for CN(C)C(=O)CCc1ccc2c3c([nH]c2c1)[C@]1(C)[C@@H](C(=O)N2CCCCC2)C[C@H](CC(=O)NC(C)(C)C)C(=O)N1CC3 ?
DT40 TDP1 no CPT: inconclusive; HT1080NT lethal: 16%; HT1080 IDH1KD tx: 11%; IL1B secr inh: 1; TDP1 cell CPT: inconclusive; uPA surface inh: 9%

What do the screens show for `C[C@]12c3[nH]c4cc(-c5ccco5)ccc4c3CCN1C(=O)[C@@H](CC(=O)NCCc1ccccn1)C[C@@H]2C(=O)N1CCCCC1`?
DT40 TDP1 no CPT: inconclusive; HT1080NT lethal: -5%; HT1080 IDH1KD tx: -10%; IL1B secr inh: -108*; TDP1 cell CPT: inconclusive; uPA surface inh: inconclusive

Results for COc1ccc(Cl)cc1NC(=O)CN(C)C1CCS(=O)(=O)C1 (stereo not given) ?
DT40 TDP1 no CPT: inconclusive; HT1080NT lethal: -2%; HT1080 IDH1KD tx: 0%; IL1B secr inh: -7; TDP1 cell CPT: -21%; uPA surface inh: 1%

Results for CCCCNc1nc2ccccc2c2nc(-c3ccccc3)nn12 ?
DT40 TDP1 no CPT: 21µM*; TDP1 cell CPT: inconclusive

How did Cc1nc2ccccc2c(=O)n1NC(=O)c1ccc(Cl)c(Cl)c1 do in these assays?
DT40 TDP1 no CPT: -20%; HT1080NT lethal: 13%; HT1080 IDH1KD tx: 1%; IL1B secr inh: 0; TDP1 cell CPT: -4%; uPA surface inh: -6%

What do the screens show for `COc1cc2c(=O)c(S(=O)(=O)c3ccc(C)cc3)cn(Cc3cccc(C)c3)c2cc1OC`?
DT40 TDP1 no CPT: 16µM*; TDP1 cell CPT: 16µM*

Results for CCc1ccc(C(C(=O)NC(C)(C)CC)N(Cc2ccco2)C(=O)Cn2nnc3ccccc32)cc1 (stereo not given) ?
DT40 TDP1 no CPT: inconclusive; HT1080NT lethal: -2%; HT1080 IDH1KD tx: 1%; IL1B secr inh: 11; TDP1 cell CPT: 18µM*; uPA surface inh: 0%

Results for CC(C)n1nc(C(=O)Nc2nc3ccccc3[nH]2)c2ccccc2c1=O ?
DT40 TDP1 no CPT: 15µM*; HT1080NT lethal: -19%; HT1080 IDH1KD tx: -2%; IL1B secr inh: -53*; TDP1 cell CPT: inconclusive; uPA surface inh: -1%

What do the screens show for `Cc1ccc(-c2c[n+](CC(=O)c3cccs3)c3n2CCC3)cc1`?
DT40 TDP1 no CPT: 3.3µM*; HT1080NT lethal: -24%; HT1080 IDH1KD tx: -4%; IL1B secr inh: inconclusive; TDP1 cell CPT: 3.7µM*; uPA surface inh: -1%

How did Cc1cc(C)c(C(=O)CC(=O)c2ccccc2Cl)c(O)c1 do in these assays?
DT40 TDP1 no CPT: 10µM*; HT1080NT lethal: -28%; HT1080 IDH1KD tx: inconclusive; IL1B secr inh: -6; TDP1 cell CPT: 16µM*; uPA surface inh: 1%

How did O=C1COc2ccc(C(=O)COC(=O)CCSc3ccccc3)cc2N1 do in these assays?
DT40 TDP1 no CPT: -11%; HT1080NT lethal: -5%; HT1080 IDH1KD tx: 8%; IL1B secr inh: 62; TDP1 cell CPT: 7%; uPA surface inh: -1%

Results for COc1ccc(N2C3=C(CC4=C2CC(C)(C)CC4=O)C(=O)CC(C)(C)C3)cc1 ?
DT40 TDP1 no CPT: 3.3µM*; HT1080NT lethal: 7.1µM*; HT1080 IDH1KD tx: inconclusive; IL1B secr inh: -102*; TDP1 cell CPT: 4.6µM*; uPA surface inh: inconclusive

How did O=C(CN1CCN(c2ccccn2)CC1)N1c2ccccc2CCc2ccccc21 do in these assays?
DT40 TDP1 no CPT: -77%; HT1080NT lethal: 10%; HT1080 IDH1KD tx: 15%; IL1B secr inh: -6; TDP1 cell CPT: inconclusive; uPA surface inh: -1%

What do the screens show for `COCc1c(C(=O)NCC2CCCN(C)C2)cnn1-c1ncc2c(n1)-c1ccccc1CCC2` (stereo not given)?
DT40 TDP1 no CPT: -9%; TDP1 cell CPT: 11%[9.04 µM]

How did Cc1ccc(C2C(C#N)=C(N)Oc3cc4c(cc32)OCO4)cc1 (stereo not given) do in these assays?
DT40 TDP1 no CPT: inconclusive; HT1080NT lethal: inconclusive; HT1080 IDH1KD tx: inconclusive; IL1B secr inh: -18; TDP1 cell CPT: 26µM*; uPA surface inh: -10%

What do the screens show for `O=C(Nc1cccc(C(=O)NC2CC2)c1)c1ccccc1`?
DT40 TDP1 no CPT: 0%; HT1080NT lethal: 11%; HT1080 IDH1KD tx: 7%; IL1B secr inh: -2; TDP1 cell CPT: 6%; uPA surface inh: 2%

What do the screens show for `CN(C)c1nc(N)nc(CSc2nnnn2-c2ccc(F)cc2)n1`?
DT40 TDP1 no CPT: -24%; HT1080NT lethal: 0%; HT1080 IDH1KD tx: inconclusive; IL1B secr inh: 32; TDP1 cell CPT: -35%

What do the screens show for `CN(Cc1ccccc1)S(=O)(=O)c1ccc(NC(=O)c2cc(=O)c3ccccc3o2)cc1`?
DT40 TDP1 no CPT: 16µM*; TDP1 cell CPT: 13µM*

What do the screens show for `CCOc1ccc(C(C)=O)cc1CN1C(=O)C(=O)N(CC)C1=O`?
DT40 TDP1 no CPT: 11%; HT1080NT lethal: 12%; HT1080 IDH1KD tx: 6%; IL1B secr inh: 8; TDP1 cell CPT: 3%; uPA surface inh: 0%

Results for CCOC(=O)C1=C(c2ccccc2)NC(=O)NC1c1cc(OC)c(O)c([N+](=O)[O-])c1 (stereo not given) ?
DT40 TDP1 no CPT: inconclusive; HT1080NT lethal: 10%; HT1080 IDH1KD tx: 10%; IL1B secr inh: -3; TDP1 cell CPT: -22%; uPA surface inh: 25%

Results for COc1ccc(OC)c(Nc2nc(=O)c3cccnc3s2)c1 ?
DT40 TDP1 no CPT: -21%; HT1080NT lethal: 0%; HT1080 IDH1KD tx: -2%; IL1B secr inh: -6; TDP1 cell CPT: 21µM*; uPA surface inh: -1%

How did COc1ccc(NC(=O)Oc2cc(C)ccc2C(C)C)cc1 do in these assays?
DT40 TDP1 no CPT: -29%; HT1080NT lethal: -3%; HT1080 IDH1KD tx: -7%; IL1B secr inh: -16; TDP1 cell CPT: -17%; uPA surface inh: 8%
